Unmarked numbers belong to inactive results.
Tested on: Vero E6 infected with SARS-CoV-2
Experiment: inhibition of SARS-CoV-2 cytopathic effect; higher = more antiviral protection, active = above 15
Conditions: 48 h

Compound | inhibition of SARS-CoV-2 cytopathic effect (1 nM) [%] | inhibition of SARS-CoV-2 cytopathic effect (8.33 nM) [%] | inhibition of SARS-CoV-2 cytopathic effect (100 nM) [%] | inhibition of SARS-CoV-2 cytopathic effect (833.33 nM) [%] | inhibition of SARS-CoV-2 cytopathic effect (10000 nM)
CCC1(c2ccccc2)C(=O)NCNC1=O [primidone] | 0.5 | -0.36 | -1.1 | 0.53 | 1.81%
CC1(C)CC(=O)c2c(C(F)(F)F)nn(-c3ccc(C(N)=O)c(N[C@H]4CC[C@H](OC(=O)CN)CC4)c3)c2C1 | -1.61 | 1.43 | 2.1 | -2.15 | -0.73%
O[C@H]1CC[C@H](Nc2ncc3nc(Nc4c(F)cc(F)cc4F)n([C@H]4CCOC4)c3n2)CC1 | 1.66 | 2.79 | 0.98 | -0.04 | -3.68%
C[C@H]1[C@H](C)CC[C@]2(C(=O)O)CC[C@]3(C)C(=CC[C@@H]4[C@@]5(C)C[C@@H](O)[C@H](O)C(C)(C)[C@@H]5CC[C@]43C)[C@H]12 [corosolic-acid] | -3.62 | -0.43 | -0.51 | -4.03 | -1.21%
Nc1ccc2cc3ccc(N)cc3nc2c1 [proflavine-hemisulfate] | -1.46 | -2.57 | -0.42 | 1.94 | -8.75%
C[C@@]12C[C@@]3(O)O[C@@H](O1)[C@]1(COC(=O)c4ccccc4)[C@H]3C[C@@]12O[C@@H]1O[C@H](CO)[C@@H](O)[C@H](O)[C@H]1O [paeoniflorin] | -0.01 | 0.45 | 0.1 | 0.8 | 0.46%
NC(=O)N1c2ccccc2CC(O)c2ccccc21 (stereo not given) [licarbazepine] | -1.75 | 1.29 | -0.88 | -6.25 | 0.95%
COC1CCN(C(=O)c2cc(Cc3n[nH]c(=O)c4ccccc34)ccc2F)CC1 | -0.72 | 7.33 | 4.58 | 3.41 | 4.58%
CN(C)/C=N/c1c(I)cc(I)c(CCC(=O)O)c1I [iopodic-acid] | -3.57 | 0.15 | -0.76 | 0.26 | -2.24%
COc1cccc(CN(C(=O)CC(C)(C)C)[C@H]2C[C@@H](C(=O)N3CCNCC3)N(Cc3ccc4c(c3)OCO4)C2)c1 | 7.37 | 2.78 | 5.86 | -0.43 | -2.99%
CCn1c(=O)c(-c2ccc(Cl)cc2Cl)cc2cnc(Nc3ccc(N4CCNCC4)c(F)c3)nc21 | -1.29 | -2.53 | -1.93 | -6.85 | -4.65%
N#CN1CCCC1 [pyrrolidine-1-carbonitrile] | 3.76 | 2.93 | -2 | 1.38 | 2.45%
CC/C(=C(/c1ccc(OCCN(C)C)cc1)c1cccc(O)c1)c1ccccc1 [droloxifene] | 0.66 | -1.2 | 1.69 | 0.64 | 34.5% (active)
CC(=O)Nc1ccc(NC(=S)NC(=O)c2ccc(C(C)(C)C)cc2)cc1 [tenovin-1] | -0.23 | 0.85 | 1.6 | -7.1 | -8.92%
CCC(c1ccccc1)c1c(O)c2ccccc2oc1=O (stereo not given) [phenprocoumon] | -0.55 | 0.6 | 1.1 | -0.13 | -0.87%
COc1cc([C@@H]2c3cc4c(cc3[C@@H](O[C@@H]3O[C@@H]5CO[C@@H](C)O[C@H]5[C@H](O)[C@H]3O)[C@H]3COC(=O)[C@H]23)OCO4)cc(OC)c1OP(=O)(O)O [etoposide-phosphate] | -3.4 | -1.24 | -0.75 | -0.98 | 1.67%
COc1cc(/C=C/C(=O)CC(=O)/C=C/c2ccc(O)c(OC)c2)ccc1O [curcumin] | -1.79 | -0.65 | 1.73 | 4.68 | 23.4% (active)

— the supplement of paper PMC13380429
